This is a sample that favours compounds with a hit; in the whole collection about 2.8% have one here.
HGIII-sPLA2 inh – human group III sPLA2 inhibitors, primary screen, biochemical, QFRET, BODIPY PC-A2 liposome substrate | QFRET BODIPY PC-A2 liposome hydrolysis, fluorescence | inhibition, % at 12.2 µM | 370,000 compounds, 0.56% hits;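 active = inhibition above mean plus 3 SD of compounds lying within the high and low control bounds, cut at about 19% in these data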
Target sequence (Q9NZ20 whole entry, looked up): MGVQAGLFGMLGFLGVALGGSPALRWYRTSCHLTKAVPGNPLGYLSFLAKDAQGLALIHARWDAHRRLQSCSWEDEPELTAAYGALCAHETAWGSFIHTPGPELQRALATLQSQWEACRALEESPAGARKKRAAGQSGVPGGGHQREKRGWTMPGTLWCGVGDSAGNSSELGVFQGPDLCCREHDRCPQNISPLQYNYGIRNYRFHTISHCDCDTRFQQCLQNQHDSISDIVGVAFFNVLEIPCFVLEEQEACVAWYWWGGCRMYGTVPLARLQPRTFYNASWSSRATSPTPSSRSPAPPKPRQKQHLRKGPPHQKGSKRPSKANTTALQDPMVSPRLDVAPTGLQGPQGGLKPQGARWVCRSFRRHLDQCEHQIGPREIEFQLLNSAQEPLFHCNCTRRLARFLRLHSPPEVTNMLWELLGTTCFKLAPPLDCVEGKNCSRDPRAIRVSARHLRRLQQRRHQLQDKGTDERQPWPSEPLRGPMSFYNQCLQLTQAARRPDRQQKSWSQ
MsrA act – bovine MsrA enzyme activators, primary screen, biochemical, absorbance, HTS; Methionine sulfoxide reductase A (Bos taurus); purified bovine MsrA, absorbance read-out; activation, % at 10.6 µM; 360,000 compounds, 0.3% hits; in the data active = activation above about 7.5%
MsrA inhibitor – bovine MsrA enzyme inhibitors, primary screen, biochemical, absorbance, HTS; Methionine sulfoxide reductase A (Bos taurus); 360,000 compounds, 0.75% hits; purified bovine MsrA, absorbance read-out; inhibition, % at 15.5 µM; in the data active = inhibition above about 4.5%
rCAG RNA binder – binders of r(CAG) RNA repeats, primary screen, biochemical, fluorescence; inhibition, % at 3 µM; 370,000 compounds, 1.3% hits; r(CAG) RNA repeat, TO-PRO-1 dye displacement fluorescence;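 active = inhibition above the plate cutoff, the mean of all test compounds on that plate plus 3 SD, cut at about 35% in these data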;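 also: higher means more dye released from RNA so lower well fluorescence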
rCAG binder conf – small molecules binding CAG repeat RNA – biochemical, fluorescence, confirmation. shares compounds with rCAG RNA binder. r(CAG) RNA repeat, TO-PRO-1 dye displacement fluorescence. inhibition, % at 3 µM. 4,300 compounds, 70% hits;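 active = inhibition above a per-plate cutoff, the mean inhibition of sample wells plus 3 SD, cut at about 35% in these data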;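 also: loss of TO-PRO-1 fluorescence as compound displaces dye from 1x1 AA loop RNA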
DNA CAG counter – displacement of TO-PRO-1 from CAG DNA duplex, counter-screen for rCAG RNA repeat binder project, biochemical, fluorescence, TO-PRO-1 dye, d(CAG) DNA oligo; shares compounds with rCAG RNA binder; d(CAG) DNA oligo TO-PRO-1 dye displacement; inhibition, % at 3 µM; 4,300 compounds, 94% hits; AID 652068, 2013;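 active = inhibition above its plate's cutoff, the mean test-well inhibition plus 3 SD, cut at about 4.8% in these data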;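 also: hits displace the dye from DNA and so lower well fluorescence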
Numbers stand for hits; i = inactive; nt = not tested or not shown.

SMILES | HGIII-sPLA2 inh | MsrA act | MsrA inhibitor | rCAG RNA binder | rCAG binder conf | DNA CAG counter
OC1C2CCC(C2)C1CN1CCOCC1 (stereo not drawn) | i | i | i | i | nt | nt
COc1ccc([C@@H]2CC=C(C(=O)O)[C@H](c3ccccc3F)N2S(=O)(=O)c2ccccc2C)cc1 | i | i | i | 41 | 41 | 11
O=C(O)CSc1nc(-c2cccs2)cc(C(F)(F)F)n1 | i | i | i | i | nt | nt
CCn1nc(C(=O)Nc2ccc(S(=O)(=O)Nc3nccs3)cc2)c2ccccc2c1=O | i | i | i | 42.3 | 56.2 | 17.9
CCC(C)(C)C1CCc2c(sc(NC(=O)c3ccccc3C(=O)O)c2C#N)C1 (stereo not drawn) | i | i | i | 91 | 84 | 56
COc1cccc(NC(=O)Nc2nc(SC)ns2)c1 | i | i | i | 44 | i | 9.4
COc1cccc(C(C(=O)NCC2CCCO2)N(CC2CCCO2)C(=O)CN2C(=O)c3ccccc3S2(=O)=O)c1 (stereo not drawn) | i | i | i | i | nt | nt
COc1ccc(Oc2ccc(C(F)(F)F)cc2NC(=O)CC(CC(=O)O)c2ccccc2)cc1 (stereo not drawn) | i | i | i | 46 | 42 | 8.0
COC(=O)CSc1nc2ccccc2nc1SCC(=O)OC | i | i | i | i | nt | nt
Cc1ccc(C(=O)O)cc1NC(=S)NC(=O)c1ccc(-c2ccc(Cl)cc2)o1 | i | i | i | i | nt | nt
COc1ccc(CCNc2nnc(C)c(=O)[nH]2)cc1OC | i | i | i | i | nt | nt
CN(c1ccccc1)c1ccc(/C=C(\CCC(=O)O)c2nc3ccccc3s2)cc1[N+](=O)[O-] | i | i | i | 71 | 78 | 37
c1coc(-c2nc(N=C3N=c4ccccc4=N3)[nH]c2-c2ccco2)c1 | i | i | i | 39.2 | i | 18.8
O=C(O)c1ccccc1NC(=O)C(Cc1ccccc1)N1C(=O)c2ccccc2C1=O (stereo not drawn) | i | i | i | 42 | 49 | 12
O=C(O)/C=C\c1cn(-c2ccccc2)nc1-c1cc2ccccc2o1 | i | i | i | 72 | 62 | 22
COC(=O)c1sc(NC(=O)c2ccco2)c(C#N)c1C | i | i | i | i | nt | nt
Cc1ccc(F)c(S(=O)(=O)NC(=O)C2(C)CCN2C(=O)C2(c3ccc(Cl)cc3)CC2)c1 (stereo not drawn) | i | i | i | 36.4 | 34.7 | 7.6
CCOc1ccc(S(=O)(=O)Nc2cccc(Cl)c2)cc1 | i | i | i | i | nt | nt
O=C(NCC1CCCO1)c1ccccc1S(=O)(=O)c1ccc([N+](=O)[O-])cc1 (stereo not drawn) | i | i | i | i | nt | nt
N#Cc1c(-c2ccccc2)nc(SCc2ccc(Cl)cc2)[nH]c1=O | i | i | i | 83 | 76 | 39
CCOc1ccc(-n2c(SCC(=O)Nc3ccc(S(=O)(=O)Nc4nccs4)cc3)nnc2-c2ccncc2)cc1 | i | nt | nt | 69 | 59 | 26
COC(=O)C1C2CC(C(Br)C2Br)C1C(=O)O (stereo not drawn) | i | i | i | i | nt | nt
Cc1cccc(C(=O)NC(=S)NNC(=O)c2ccccc2Cl)c1 | i | i | i | i | nt | nt
CO[C@H]1/C=C/O[C@@]2(C)Oc3c(C)c(O)c4c(O)c(c(C=NN5CCN(C)CC5)c(O)c4c3C2=O)NC(=O)/C(C)=C\C=C\[C@H](C)[C@H](O)[C@@H](C)[C@@H](O)[C@@H](C)[C@H](OC(C)=O)[C@@H]1C | i | i | i | 83 | 74 | 44
CCn1c(COc2cccc(C)c2)nnc1SCC(=O)CC(=O)Nc1ccccc1OC | i | i | i | 36.9 | i | 4.6
CCOC(=O)C1=Nc2cccc3c(O)ccc1c23 | i | nt | i | i | nt | nt
Cc1cc2oc(C(=O)Nc3ccc(S(=O)(=O)Nc4nccs4)cc3)cc(=O)c2cc1Cl | i | i | i | 77 | 87 | 48
Nc1ccc2nc(-c3ccc(Cl)cc3)[nH]c2c1 | i | i | i | i | nt | nt
CCN(CC)c1ccc(/C=N/NC(=O)c2cccc(S(=O)(=O)N3CCOCC3)c2)c(O)c1 | i | i | i | i | nt | nt
C=CCn1cnc2scc(-c3ccc(OC)cc3)c2c1=O | i | i | i | i | nt | nt

Assay outcomes as filed in PubChem.
